Measurements reported in the supplement of paper PMC7411640.
Where a name gives a salt, the structure may show the parent alone.

Test system: MDA-MB-468
Experiment: phospho-S6 immunofluorescence (DAPI-normalised), per-plate z-score; higher = higher phospho-S6 signal (less pathway suppression)
Settings: 24 h
Protocol: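 GPCR-targeted compound library (MedChemExpress HY-L006) tested on MDA-MB-468 PTEN-null TNBC cells in 384-well plates at 0.1, 1 or 10 uM, combined with vehicle, GDC0941 450 nM or lapatinib 1 uM, for 24 h. Phospho-S6 (S240/244) immunofluorescence normalised to DAPI and expressed as a per-plate z-score; values are the mean of biological triplicates.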

Compound	phospho-S6 immunofluorescence (z-score) (co-treatment: GDC0941 450 nM)	phospho-S6 immunofluorescence (z-score) (co-treatment: lapatinib 1 uM)	phospho-S6 immunofluorescence (z-score) (co-treatment: vehicle)
NC(N)=Nc1nc(CSCC/C(N)=N/S(N)(=O)=O)cs1 [Famotidine] (compound 10 µM)	-1.24	-0.34	-0.29
CC(C[N+](C)(C)C)OC(N)=O (stereo unspecified) [Bethanechol (chloride)] (compound 10 µM)	0.67	0.01	0.6
O=C1CCC(c2ccccc2)(C2CCN(Cc3ccccc3)CC2)C(=O)N1 (stereo unspecified) [Benzetimide (hydrochloride)] (compound 10 µM)	0.5	-0.15	0.11
CC(C)Cc1ccc([C@@H](C)C(=O)NS(C)(=O)=O)cc1 [Reparixin (L-lysine salt)] (compound 10 µM)	-1.6	-1.46	-0.67
CN(C)CCC(c1ccc(Br)cc1)c1ccccn1 (stereo unspecified) [Brompheniramine (maleate)] (compound 10 µM)	0.58	-0.17	0.3
Clc1ccc(Cn2c(CN3CCCC3)nc3ccccc32)cc1 [Clemizole (hydrochloride)] (compound 10 µM)	-3.06	0.26	-1.37
CC(C)(C)NCC(O)c1ccc(O)c(CO)c1 (stereo unspecified) [Salbutamol (hemisulfate)] (compound 10 µM)	0.44	1.46	0.8
c1ccc2c(CC3=NCCN3)cccc2c1 [Naphazoline (hydrochloride)] (compound 10 µM)	-0.78	0.03	0.05
NCCCC[C@H](NC(=O)[C@@H]1CCCN1C(=O)[C@@H]1CSSC[C@H](NC(=O)CNC(=O)CNC(=O)CN)C(=O)N[C@@H](Cc2ccc(O)cc2)C(=O)N[C@@H](Cc2ccccc2)C(=O)N[C@@H](CCC(N)=O)C(=O)N[C@@H](CC(N)=O)C(=O)N1)C(=O)NCC(N)=O [Terlipressin] (compound 10 µM)	0.05	0.98	0.08
c1cc(CN2CCCNCCNCCCNCC2)ccc1CN1CCCNCCNCCCNCC1 [Plerixafor (octahydrochloride)] (compound 10 µM)	-0.24	0.37	-0.74
N#Cc1ccc2[nH]cc(CCCCN3CCN(c4ccc5oc(C(N)=O)cc5c4)CC3)c2c1 [Vilazodone (Hydrochloride)] (compound 10 µM)	-0.01	-0.76	0.65
OCc1ccc(-c2nn(Cc3ccccc3)c3ccccc23)o1 [Lificiguat] (compound 10 µM)	3.23	2.82	0.54
C=CCN1CCc2nc(N)sc2CC1 (compound 10 µM)	0.68	0.22	0.33
CCCCN1CCC(CNC(=O)c2c3n(c4ccccc24)CCCO3)CC1 [Piboserod] (compound 10 µM)	-0.39	-0.44	0.08
COc1cccc(-c2c(C)n(Cc3c(F)cccc3C(F)(F)F)c(=O)n(C[C@H](NCCCC(=O)O)c3ccccc3)c2=O)c1F [Elagolix] (compound 10 µM)	0.62	-0.03	0.51
CCC(=O)NC[C@@H]1C[C@H]1c1cccc2c1CCO2 [Tasimelteon] (compound 10 µM)	-1.06	-0.25	0.27
CC(=O)OCC(=O)[C@@]1(O)[C@H](C)C[C@H]2[C@@H]3CCC4=CC(=O)C=C[C@]4(C)[C@@]3(F)[C@@H](O)C[C@@]21C [Dexamethasone (acetate)] (compound 10 µM)	0.07	0.45	1.18
C[C@]12CCC(=O)C=C1CC[C@@H]1[C@@H]2[C@@H](O)C[C@@]2(C)[C@H]1CC[C@]2(O)C(=O)CO [Hydrocortisone] (compound 10 µM)	-4.8	-4.13	-2.96
COc1cc(C(=O)NCc2ccc(OCCN(C)C)cc2)cc(OC)c1OC [Trimethobenzamide hydrochloride] (compound 10 µM)	0.29	1.09	0.51
Cc1cccc(C#Cc2ccccc2)n1 [MPEP (Hydrochloride)] (compound 10 µM)	-0.92	0.68	-0.14
Cc1cncc(CN2CCC(=C3c4ccc(Cl)cc4CCc4cccnc43)CC2)c1 [Rupatadine (Fumarate)] (compound 10 µM)	-1.47	-2.09	-1.45
O=c1cc(CN2CCOCC2)occ1OCCCCCSc1ccnc2cc(C(F)(F)F)ccc12 (compound 10 µM)	-2.93	-3.04	-3.82
O=C(C[S+]([O-])Cc1ccco1)NC/C=C\COc1cc(CN2CCCCC2)ccn1 (stereo unspecified) [Lafutidine] (compound 10 µM)	-0.67	0.02	-0.32
O=C(Nc1ccc(Cl)cc1CN1C(=O)c2ccccc2C1=O)c1ccccc1O (compound 10 µM)	-1.83	-0.3	-0.57
OC[C@H]1O[C@@H](n2cnc3c(N[C@@H]4CCc5ccccc54)ncnc32)[C@H](O)[C@@H]1O (compound 10 µM)	1.19	0.89	1.18
CC(C)(C)NCC(O)COc1cccc2c1CCC(=O)N2 (stereo unspecified) [Carteolol (hydrochloride)] (compound 10 µM)	0.64	0.45	-0.38

Compound	phospho-S6 immunofluorescence (z-score) (co-treatment: GDC0941 450 nM)	phospho-S6 immunofluorescence (z-score) (co-treatment: lapatinib 1 uM)	phospho-S6 immunofluorescence (z-score) (co-treatment: vehicle)
Fc1ccc(-c2cncc(CN3CCN(c4cccc5c4OCCO5)CC3)c2)cc1 [Adoprazine] (compound 10 µM)	-2.84	-1.05	-2.49
C[C@]12C=CC(=O)C=C1CC[C@@H]1[C@@H]2C(=O)C[C@@]2(C)[C@H]1CC[C@]2(O)C(=O)CO [Prednisone] (compound 10 µM)	0.55	1.24	0.94
COc1ccccc1Oc1c(NS(=O)(=O)c2ccc(C)cn2)nc(-c2ccncc2)nc1OC [Avosentan] (compound 10 µM)	-0.03	-0.67	-0.65
CCC(N)(C(=O)O)c1ccc(C(=O)O)cc1 (stereo unspecified) (compound 10 µM)	0.66	0.12	-0.54
CN(C)CCCN1c2ccccc2CCc2ccc(Cl)cc21 [Clomipramine (hydrochloride)] (compound 10 µM)	-1.98	-3.26	-1.14
O=C(NCCCN1CCC2(CC1)OCc1ccccc12)[C@H]1CCCN1Cc1ccccc1 (compound 10 µM)	-1.61	-1.57	-0.4
N#Cc1ccc2[nH]cc(CCCCN3CCN(c4ccc5oc(C(N)=O)cc5c4)CC3)c2c1 [Vilazodone] (compound 10 µM)	0.37	0.11	1.24
C[C@]12C=CC(=O)C=C1CC[C@@H]1[C@@H]2[C@@H](O)C[C@@]2(C)[C@H]1CC[C@]2(O)C(=O)CO [Prednisolone] (compound 10 µM)	0.01	1.18	0.05
CC(CN(C)C)CN1c2ccccc2CCc2ccccc21 (stereo unspecified) [Trimipramine (maleate)] (compound 10 µM)	-1.05	-2.53	-0.39
Nc1nc2c(cnn2CCc2ccccc2)c2nc(-c3ccco3)nn12 (compound 10 µM)	-0.2	1.51	3.1
C[C@]12C=CC(=O)C=C1CC[C@H]1[C@@H]3C[C@@H](O)[C@](O)(C(=O)CO)[C@@]3(C)C[C@H](O)[C@@]12F [Triamcinolone] (compound 10 µM)	0.04	0.82	0.94
Cc1nc2c([nH]1)-c1ccccc1N(C(=O)c1ccc(NC(=O)c3ccccc3-c3ccccc3)cc1)CC2 [Conivaptan (hydrochloride)] (compound 10 µM)	0.65	0.52	0.94
CN1Cc2c(N)cccc2C(c2ccccc2)C1 (stereo unspecified) [Nomifensine (maleate)] (compound 10 µM)	-0.09	-0.69	-0.17
COC(=O)CCc1ccc(OCC(O)CNC(C)C)cc1 (stereo unspecified) [Esmolol (hydrochloride)] (compound 10 µM)	1.52	0.09	-0.19
COc1cc2c(NC3CCN(C(C)C)CC3)nc(N3CCC(F)(F)CC3)nc2cc1OCCCN1CCCC1 (compound 10 µM)	1.81	3.34	1.97
NCCc1c[nH]cn1 [Histamine] (compound 10 µM)	0	1.34	0.58
CCN(CC)CCCC(C)Nc1nc(C)cc(Nc2ccc3nc(C)cc(N)c3c2)n1 (stereo unspecified) (compound 10 µM)	0.95	1.82	0.49
N=C(N)NCCCCN [Agmatine (sulfate)] (compound 10 µM)	0.88	-0.16	0.73
Cn1c(=O)c2c(ncn2CC(=O)O)n(C)c1=O [Acefylline] (compound 10 µM)	0.4	0.37	-0.98
CC(C)N(CCCCOCC(=O)NS(C)(=O)=O)c1cnc(-c2ccccc2)c(-c2ccccc2)n1 (compound 10 µM)	0.87	0.26	-0.38
CCN(CC)CCNC(=O)c1cc(Cl)c(N)cc1OC [Metoclopramide (hydrochloride hydrate)] (compound 10 µM)	-0.35	0.77	0.05
CCc1cnc(N2CCC(c3nc(COc4ccc(-n5cnnn5)cc4)cs3)CC2)nc1 (compound 10 µM)	-3.23	-3.56	-6.72
CNS(=O)(=O)Cc1ccc2[nH]cc(CCN(C)C)c2c1 [Sumatriptan (succinate)] (compound 10 µM)	0.01	0.48	0.55
Cc1cc2c(cc1CC(=O)c1sccc1S(=O)(=O)Nc1onc(C)c1Cl)OCO2 [Sitaxsentan (sodium)] (compound 10 µM)	0.35	0.35	0.45
CC[C@@H]1C(=O)OC[C@@H]1Cc1cncn1C [Pilocarpine (Hydrochloride)] (compound 10 µM)	-0.79	-0.13	-0.68
CC1(C)O[C@@H]2[C@@H](CO[C@@]3(COS(N)(=O)=O)OC(C)(C)O[C@@H]23)O1 [Topiramate] (compound 10 µM)	-0.24	0.19	-0.31
